Measurements: PubChem BioAssay AID1259343 (VanderVen Lab, College of Veterinary Medicine, Cornell …, 2017)
The campaign covered roughly 6,200 compounds. About 2,900 (47%) were called active. So high a share suggests a set chosen from earlier hits. The list shows a part of the results. Unmarked numbers belong to inactive results. No stated cut-off is given here; in the data, active means inhibition above about 50%; inactive means the rest.

test: Mycobacterium tuberculosis growth inhibition, primary screen (AID 1259343); conditions: inhibition: at 10 µM, stronger effect = higher value; outcome: 10 uM

Compound	inhibition
CCCCN(C)c1ccc(C(=O)N2CCc3sccc3C2)cc1	9.79%
Nc1nccnc1C(=O)Nc1ccc(SC2CCCC2)cc1	80% (active)
CS(=O)c1ccccc1C(=O)OCc1c(Cl)cccc1Cl (stereo not given)	30.8%
CCN1CCN(c2c(CN(C(=O)Nc3ccc(SC)cc3)C(C)C)c(C)nn2-c2cccc(F)c2)CC1	74.4% (active)
O=C(CSc1ncnc2c1cnn2-c1ccc(F)cc1)Nc1ccon1	68.2% (active)
CC(C)(C)C(=O)NC(=S)NCCc1ccccc1	58.1% (active)
Cc1c(CN(C)Cc2nc(Cc3cccc(C(F)(F)F)c3)no2)[nH]c2ccccc12	66.5% (active)
O=S(=O)(Nc1ccc(F)c(Cl)c1)c1ccc(Br)s1	24.5%
Cc1c(C(=O)NCc2ccc(Cl)c(Cl)c2)sc(=O)n1Cc1cccc(F)c1	41.3%
COc1ccc(NC(=O)c2sc(=O)n(Cc3ccccc3)c2C)cc1	5.9%
N#CC1=C(NC(=O)c2ccc(COc3ccc(Cl)cc3)cc2)CCC1	82.1% (active)
Fc1ccc(CC2CCN(Cc3nc(CC4CC4)no3)CC2)cc1	83.5% (active)
CCc1ccc(CN(C)C(=O)NCCC2CCCC2)cc1	99.2% (active)
Nc1ccc2oc(-c3cncc(Br)c3)nc2c1	7.61%
Cc1ccc(OCc2cc(C(=O)NCc3nc4ccccc4s3)no2)cc1C	92.1% (active)
O=C(NN=CC=Cc1ccccc1)c1cc(C23CC4CC(CC(C4)C2)C3)[nH]n1	11.1%
OC(CN1CCc2ccccc2C1)Cn1c2c(c3ccccc31)CCCC2 (stereo not given)	66.7% (active)
C=CCNC(=S)NN=Cc1ccc2c(c1)OCCO2	23.3%
COC(=O)c1ccc(CSc2ncnc3c2nnn3Cc2ccc(F)cc2)o1	3.1%
O=C(Nc1cccc(O)c1)c1nn2c(C(F)(F)F)cc(-c3ccccc3)nc2c1Cl	-37.9%
O=C(Nc1ncnc2c1CCC2)c1nc2ccccc2s1	93.3% (active)
CN(Cc1ccccc1)c1cccc(-n2ccnc2)n1	3.53%

Compound	inhibition
CCC(=O)N(Cc1ccco1)Cc1cc(NC(=O)c2ccccc2Cl)ccc1N(C)C1CCN(C)CC1	39.1%
S=c1oc(-c2sc3ccccc3c2Cl)nn1CN1CCOCC1	1.82%
COc1cc(NC(=O)C(C)Oc2ccc(F)c(F)c2)cc(OC)c1 (stereo not given)	34.5%
CN(C)CCNc1cc(-c2ccccc2)nc2c(-c3ccccc3)cnn12	70.7% (active)
CN(C)C(=O)N1CCN(c2cc(-c3ccccc3)c3ccccc3n2)CC1	30.6%
COc1ccc(-c2cc(C(=O)NN=Cc3ccc(Br)cc3)[nH]n2)cc1	36.8%
Cc1sc2ncnc(SCC(=O)c3ccc(Cl)s3)c2c1C	13.9%
Nc1nnc(SCC2CC2)s1	86.5% (active)
CC(C)(C)c1ccc(OCc2ccc(-c3nnco3)cc2)cc1	49.7%
CC1Cc2cc(CNC(=O)c3cc(C(C)C)nn3C)ccc2O1 (stereo not given)	3.55%
O=S(=O)(Nc1ccccc1Br)c1ccc(Br)s1	83.3% (active)
O=C(CN1CCCC1=O)Nc1ccc(C23CC4CC(CC(C4)C2)C3)cc1	81.6% (active)
CN(Cc1cccs1)C(=O)c1cc2c(cc1O)CCCC2	67.8% (active)
CN1CCN(S(=O)(=O)c2ccc(SCCOc3ccccc3Cl)nc2)CC1	90% (active)
CC(=NNc1nc(C)cs1)c1ccc(Cl)cc1	0.03%
CN=c1scc(-c2ccccc2)n1N=Cc1cccc(C(F)(F)F)c1	1.23%
O=C(COc1ccc(F)cc1)N1CCOC(COc2cccc(C(F)(F)F)c2)C1 (stereo not given)	15.7%
N#Cc1ccc(NC(=O)Cc2cccc(C(F)(F)F)c2)cc1Cl	8.71%
Nc1nc(COc2ccc(Cl)cc2Cl)cs1	87.6% (active)
O=C(NCC1CCCO1)c1ccc(Br)o1 (stereo not given)	83.8% (active)
COc1ccc(-c2noc(CSc3nnnn3C3CCCC3)n2)cc1	41%
O=C(NCc1ccccc1)c1cccc(OC2CCN(C3Cc4ccccc4C3)CC2)c1	82.7% (active)

Compound	inhibition
Cc1ccccc1Cn1nc(-c2ccc3c(c2)OCO3)ccc1=O	91.3% (active)
COc1cccc(Nc2nc(C(N)CCc3ccccc3)cs2)n1 (stereo not given)	82.2% (active)
C(=Nn1c(-c2ccccc2)csc1=NCc1ccccc1)c1cccnc1	28.2%
COc1ccc(C2=NOC(c3ccc(C)cc3)C2)cc1 (stereo not given)	22.2%
CCOC(=O)c1sc(NN=C(C#N)C#N)c(C(=O)OCC)c1C	27.2%
O=S(=O)(c1ccc(F)c(F)c1)N1CCN(c2ccc(O)cc2)CC1	56.7% (active)
Cc1cc(C(=O)Nc2ccc(OC(F)F)c(Cl)c2)on1	91.1% (active)
Cc1ccc(CC(=O)C(C#N)c2nc3sc(C)c(C)c3c(=O)[nH]2)cc1 (stereo not given)	37.3%
CCCC(CCC)C(=O)Nc1cc(-c2cccs2)nn1-c1nc(C)cc(=O)[nH]1	99% (active)
Cc1ccc(-c2noc(CC#N)n2)cc1	77.1% (active)
COc1ccc(NC(=O)CSc2cc(C)ccc2C)cc1Cl	88.7% (active)
CCc1cc(=O)[nH]c(-n2nc(C)cc2NC(=O)c2ccccc2)n1	102% (active)
Cn1nc(C(C)(C)C)cc1NC(=O)c1ccc(C(F)(F)F)cc1	21.5%
CC(C)N=C1NN=C(c2c[nH]c3ccccc23)C(c2ccccc2)S1 (stereo not given)	2.32%
CC(C)c1ccc(Nc2nnc(SCCO)s2)cc1	25.5%
CC(C)c1ccc2c(c1O)CC[C@H]1C3=C(CC[C@]21C)C(=O)OC3	45%
CCc1cccc(N2CCC(NC(=O)Nc3nccs3)CC2)c1	51.4% (active)
Brc1ccc2nc(NCc3ccccn3)nc(-c3ccccc3)c2c1	1.6%
O=C1C=C(O)c2ccccc2C1=O	53.8% (active)
CC(=NNC(=S)NC(C)C)c1cccs1	104% (active)
COc1ccc2c(c1)OCc1c-2oc2cc(OC)ccc12	81.8% (active)
